Consider 16 molecules from paper PMC5540273 (PLoS ONE, 2017).

SMILES strings stand for the structures.

Some test systems named below: NLK; PAK1; PAK2; PAK3; PAK4; PAK6; PAK7.
Common to all, as to settings: concentration: 1 μM, replicates: in singlicate; n = 1
Another assay deals with T1, NIM1.
T1 construct: gene MGC42105

The next assay relates to T2, OSR1.
T2 construct: gene OXSR1

A further assay has as its system T3, PCTK1.
T3 construct: gene CDK16
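Further: KINOMEscan kinase panel screen.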

Regarding `Cc1ccc(O)cc1Nc1ccnc2ccc(C(C)(C)C)cc12` [GW856805], the “%Inh” value with NIM1 is reported as 52%; with NLK, 1%; with OSR1, 30%; with PAK1, 23%; with PAK2, 50%; with PAK3 it was 0%. In addition, the “%Inh” value in the assay on PAK4 was 17%; with PAK6 it was 34%; in the assay on PAK7 it was 2%; in the assay with PCTK1, 12%.

For `Cc1nn2c(=O)cc(N3CCO[C@H](C)C3)nc2n1Cc1cccc(Cl)c1Cl` [GSK2373693], the “%Inh” value in the assay with NIM1 amounted to 11%; in the assay with NLK, 78%; in the assay with OSR1, 83%; with PAK1, 2%; with PAK2 it was 10%; in the assay on PAK3, 36%. Besides, the “%Inh” value in the assay with PAK4 worked out at 0%; in the assay on PAK6, 52%; in the assay on PAK7, 0%; with PCTK1 it was 7%.

As for `Nc1cccc(-c2ccc3c(N)n[nH]c3c2)c1` [GSK2193613], the “%Inh” value worked out at 0% with NIM1; 17% in the assay with NLK; 13% in the assay with OSR1; 2% with PAK1; 2% in the assay with PAK2; 0% with PAK3. Besides, the “%Inh” value stood at 0% in the assay with PAK4, 6% in the assay on PAK6, 15% in the assay on PAK7 and 0% with PCTK1.

On to `O=C(O)C(F)(F)F.O=c1[nH]ccc2nc(N[C@@H]3CCNC3)nc(Nc3cc(Cl)cc(Cl)c3)c12` [GSK2188764], for which the “%Inh” value with NIM1 came out at 67%; in the assay with NLK it was 19%; in the assay on OSR1, 54%; with PAK1, 92.2%; with PAK2 it was 78%; in the assay on PAK3, 96.9%. The “%Inh” value stood at 96.4% with PAK4, 96% in the assay with PAK6, 99.9% in the assay with PAK7 and 7% with PCTK1.

For `COc1ccc(C2=C(Nc3cccc(O)c3)C(=O)NC2=O)cc1` [SB-390766], the “%Inh” value was found to be 0% with NIM1; 35% with NLK; 4% in the assay on OSR1; 15% in the assay on PAK1; 12% in the assay on PAK2; 30% with PAK3. Further, the “%Inh” value in the assay on PAK4 worked out at 0%; in the assay on PAK6, 10%; with PAK7 it was 0%; in the assay with PCTK1, 5%.

Consider `COc1cccc(C2=C(Nc3cccc(O)c3)C(=O)NC2=O)c1` [SB-390771], for which the “%Inh” value in the assay on NIM1 is reported as 16%; with NLK, 15%; with OSR1 it was 8%; in the assay on PAK1, 7%; with PAK2, 5%; in the assay with PAK3, 32%. The “%Inh” value in the assay on PAK4 came out at 0%; with PAK6 it was 100%; with PAK7, 26%; in the assay on PCTK1, 15%.

As to `CNc1nccc(-c2ccc3c(N)n[nH]c3c2)n1` [GSK2206003], the “%Inh” value in the assay with NIM1 was 15%; in the assay on NLK, 14%; in the assay on OSR1, 18%; in the assay with PAK1, 4%; in the assay on PAK2, 9%; in the assay with PAK3, 48%. In addition, the “%Inh” value in the assay on PAK4 came to 4%; with PAK6 it was 5%; with PAK7, 9%; with PCTK1, 0%.

For the molecule `Cc1ccc(NC(=O)c2cccc(N3CCCCC3)c2)cc1-c1ccc(C(=O)NCC2CC2)cc1` [GSK1917008], the “%Inh” value in the assay with NIM1 is 15%; in the assay with NLK, 5%; with OSR1, 24%; in the assay with PAK1, 14%; in the assay on PAK2, 24%; in the assay on PAK3, 21%. Moreover, the “%Inh” value in the assay on PAK4 worked out at 0%; in the assay on PAK6, 0%; in the assay on PAK7, 2%; in the assay on PCTK1, 12%.

On to `COC(=O)Nc1nc2ccc(Oc3ccc(CC(=O)Nc4cc(C(F)(F)F)ccc4F)cc3)cc2[nH]1` [GW680903], for which the “%Inh” value in the assay with NIM1 was determined as 26%; in the assay with NLK, 22%; with OSR1, 3%; with PAK1 it was 19%; in the assay on PAK2, 22%; with PAK3, 15%. Besides, the “%Inh” value with PAK4 was 0%; in the assay on PAK6 it was 0%; in the assay on PAK7, 97.7%; in the assay on PCTK1, 0%.

With `Cn1cc(-c2cnc(N)c3c(-c4ccc5c(c4)CCN5C(=O)Cc4ccccc4)csc23)cn1` [GSK2593074], the “%Inh” value in the assay on NIM1 amounted to 0%; with NLK it was 17%; with OSR1, 0%; with PAK1, 17%; in the assay with PAK2, 0%; with PAK3 it was 13%. Further, the “%Inh” value amounted to 0% in the assay with PAK4, 17% in the assay on PAK6, 3% in the assay with PAK7 and 0% with PCTK1.

For the molecule `COc1cc(Nc2nccc(N3CCC(NS(=O)(=O)c4ccc(NC(C)=O)cc4)CC3)n2)cc(OC)c1OC` [GSK1379825], the “%Inh” value with NIM1 is given as 16%; in the assay with NLK it was 27%; in the assay with OSR1 it was 19%; with PAK1, 0%; in the assay with PAK2, 19%; in the assay with PAK3, 13%. Moreover, the “%Inh” value with PAK4 came to 0%; in the assay with PAK6, 5%; with PAK7, 1%; in the assay on PCTK1 it was 14%.

As for `Cl.O=C(Nc1ccc(Oc2ccc3[nH]c(NC(=O)c4ccco4)nc3c2)cc1)Nc1cc(C(F)(F)F)ccc1F` [GW683134], the “%Inh” value in the assay with NIM1 turned out to be 4%; in the assay with NLK, 6%; in the assay with OSR1, 8%; in the assay on PAK1 it was 0%; in the assay with PAK2, 0%; with PAK3 it was 59%. The “%Inh” value in the assay on PAK4 turned out to be 0%; in the assay on PAK6, 0%; in the assay with PAK7 it was 0%; in the assay with PCTK1, 7%.

As to `Cl.Cl.NC(CNC(=O)c1cc(Br)c(-c2ccnc3[nH]ccc23)s1)c1ccccc1` (stereo not shown) [GSK1322949], the “%Inh” value with NIM1 came to 65%; with NLK, 22%; with OSR1, 34%; in the assay on PAK1, 32%; in the assay with PAK2, 36%; in the assay with PAK3, 67%. The “%Inh” value with PAK4 stood at 0%; in the assay with PAK6, 16%; in the assay with PAK7, 46%; with PCTK1, 21%.

`Cn1cc(-c2ccc3c(c2)CCN3C(=O)Cc2cc(F)cc(C(F)(F)F)c2)c2c(N)ncnc21` [GSK2635225]: the “%Inh” value with NIM1 is 20%; in the assay with NLK it was 14%; with OSR1, 0%; with PAK1, 13%; with PAK2, 0%; with PAK3 it was 16%. The “%Inh” value is reported as 2% in the assay with PAK4, 4% with PAK6, 16% with PAK7 and 7% in the assay on PCTK1.

`COc1ccc(C)c(Nc2ccnc(Nc3ccc(-c4cnc[nH]4)cc3)n2)c1.Cl` [GW784041]: the “%Inh” value in the assay with NIM1 was found to be 0%; in the assay on NLK, 13%; in the assay on OSR1, 0%; in the assay on PAK1 it was 0%; with PAK2, 12%; with PAK3, 20%. The “%Inh” value with PAK4 stood at 6%; in the assay with PAK6 it was 10%; with PAK7 it was 0%; in the assay on PCTK1, 0%.

For the molecule `CS(=O)(=O)c1cccc(CNc2nc(Nc3ccc4c(c3)CCC(=O)N4)ncc2C(F)(F)F)c1`, the “%Inh” value was determined as 5% in the assay on NIM1; 0% with NLK; 0% in the assay with OSR1; 0% in the assay with PAK1; 0% in the assay with PAK2; 0% with PAK3. The “%Inh” value in the assay with PAK4, in the assay on PAK6, in the assay on PAK7 and in the assay with PCTK1 was 0% in each case.
